Source: PubChem BioAssay (several laboratories)
A selection: hits, their analogues and other compounds. The true share with any hit is near 0.51%.
phage Ecoli inh: growth loss of phage-infected E. coli, primary screen, RecBCD inhibitor project, absorbance, with phage, HTS; inhibition, % at 11.9 µM; 0.26% of 360,000 active; in the data active means inhibition above about 11%
Tat export inh: E. coli Tat export inhibitors, primary screen, MC4100, TorA-mCherry reporter, fluorescence, single point | inhibition, % at 10 µM | 0.036% of 340,000 active;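 active means mean replicate inhibition at least 50% and at least half of replicates individually reaching 50%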;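 further: exported cargo escapes ClpAP degradation while cytoplasmic cargo is degraded and loses fluorescence; 0% = median of neutral control wells and 100% = median of NaSCN control wells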
AddAB inh: growth inhibition of E. coli expressing H. pylori AddAB, primary screen, AddAB inhibitor project, absorbance | inhibition, % at 11.9 µM | 0.29% of 330,000 active | AID 435030, 2010; in the data active means inhibition above about 12%;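 further: 0% = vehicle wells of infected cells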
E coli growth-1: E. coli V3065 growth inhibition, primary screen, counter-screen for AddAB inhibitor project, absorbance, OD600; 18 h; 0.27% of 330,000 active; AID 449728, 2010; inhibition, % at 11.9 µM;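 active means inhibition above the campaign's mean inhibition across all tested compounds plus 3 SD, cut at about 9.9% in these data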;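 further: uninfected addAB+ strain grown without phage in ampicillin broth; 0% = DMSO wells and 100% = ciprofloxacin 0.95 µg/ml wells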
E coli growth-2: E. coli growth inhibition, primary screen, OD600; Escherichia coli growth, 23 h; active compounds read low; OD600 absorbance (test concentration not listed); 0.21% of 330,000 active;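 active means OD600 absorbance below the run mean of sample wells minus 3.6 SD, in any replicate, cut at about 0.56 in these data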
AddAB confirm: growth loss of phage-infected E. coli expressing H. pylori AddAB, confirmation, AddAB inhibitor project, absorbance, E. coli V3065, T4 phage, triplicate; shares compounds with AddAB inh; OD; T4 phage with gene 2 nonsense mutations; inhibition, % at 11.9 µM; 64% of 880 active;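 active means mean inhibition above a set limit taken from the earlier primary screen, cut at about 13% in these data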;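 further: higher means less bacterial growth since AddAB block lets phage replicate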
RecBCD counter: growth loss of RecBCD+ E. coli with mutant T4 phage, counter-screen for AddAB inhibitor project, absorbance, V66 E. coli; shares compounds with AddAB inh; OD growth; inhibition, % at 11.9 µM; 73% of 880 active; AID 488955, 2010;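 active means mean inhibition above the mean of solvent-only control wells plus 3 SD, cut at about 4% in these data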;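 further: optical density read after an 18 h incubation at 37 °C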
Bact viability: bacterial viability inhibition counter-screen, confirmation, counter-screen for AddAB inhibitor project, absorbance; shares compounds with AddAB inh; absorbance (AddAB counterscreen); inhibition, % at 11.9 µM; 35% of 880 active; AID 488956, 2010; in the data active means inhibition above about 25%
* = called active by the depositor; . = no result given.

SMILES	phage Ecoli inh	Tat export inh	AddAB inh	E coli growth-1	E coli growth-2	AddAB confirm	RecBCD counter	Bact viability
CCCCn1c(SCC(=O)c2ccc(O)c(O)c2)nc2ccsc2c1=O	.	-1	15*	9	0.66	4	4.7*	4
O=C1Nc2ccccc2/C1=C\C(=O)c1ccccc1	0	2	2	-3	0.65	.	.	.
CCn1cc(C(=O)O)c(=O)c2cc(F)c(N3CCNCC3)cc21	.	94*	99*	99*	.	103*	102*	103*
CC1CN(C(C)CO)C(=O)Cc2cc(NC(=O)Nc3ccc(C(F)(F)F)cc3)ccc2OC1CN(C)S(=O)(=O)c1ccc(Cl)cc1 (configuration not stated)	.	.	.	.	0.64	.	.	.
CC(C)c1ccc(NC(=S)NC2CCCCCC2)cc1	1	-4	98*	87*	0.7	-4	1	1
CO[C@@]12[C@H](COC(N)=O)C3=C(C(=O)C(C)=C(N)C3=O)N1C[C@@H]1N[C@@H]12	3	4	15*	14*	.	77*	16*	70*
Cn1ccc2ccc(C3=CC(=O)CC(c4ccc(F)cc4)C3)cc21 (configuration not stated)	.	.	.	.	0.72	.	.	.
COc1ccc(N2C(=O)C3CCCN3C2c2cccc(OC)c2OC)cc1 (configuration not stated)	1	-13	14*	4	0.69	1	1	-2
CCCNC(=O)OCC1OC(CCON=CC(NS(=O)(=O)c2ccc(C)cc2)C(C)C=CCC(=O)OC)C=CC1Oc1ccc(OC)cc1 (configuration not stated)	.	.	.	.	0.7	.	.	.
O=C(NCc1cccnc1)c1ccc([N+](=O)[O-])o1	17*	-7	17*	13*	0.5*	71*	7.9*	18
Oc1c(CN2CCN(c3ccccn3)CC2)cc(Cl)c2cccnc12	.	3	2	1	0.53*	.	.	.
CC(Sc1ccsc1[N+](=O)[O-])C(=O)NCc1ccco1 (configuration not stated)	6	-4	14*	7	0.69	23*	2	11
Cc1ccc(-c2noc(N=O)c2NO)cc1	5	-15	24*	19*	0.61	33*	7.9*	31*
CCOc1ccc(NC(=O)CCNC(=O)c2ccco2)cc1	10	-18	14*	8	0.6	12	4.7*	6
Oc1ccc(/C=N/N=C/c2ccc(O)c(O)c2)cc1O	0	4	34*	-3	.	-1	0	-2
O=C(NCc1ccco1)c1ccc(Cn2cc([N+](=O)[O-])cn2)o1	4	-11	0	-1	0.69	.	.	.
Nc1nc(-c2ccccn2)nc(N)c1Cc1ccc(Cl)cc1Cl	1	-9	1	5	0.36*	.	.	.
c1ccc(-c2cccc(-c3ccccn3)n2)nc1	.	-10	34*	35*	0.54	46*	36*	30*
CCn1cc(C(=O)O)c(=O)c2cnc(N3CCNCC3)nc21	.	.	102*	103*	.	.	.	.
NCCCCC(N)c1cn(C(CCC(=O)O)C(=O)N2CCNCC2)nn1 (configuration not stated)	.	.	.	.	0.69	.	.	.
O=C(NCc1nc2ccccc2[nH]1)C1=CC(c2coc3ccccc3c2=O)CC(OCCCCO)O1 (configuration not stated)	.	.	.	.	0.66	.	.	.
O=C(CCNC(=O)c1ccco1)Nc1ccccc1	1	27	5	1	0.61	.	.	.
Cc1ccc(C(C)C)c(OCc2ccc(C(=O)NN=Cc3ccc(O)cc3O)cc2)c1	.	.	.	.	0.68	.	.	.
COc1cccc(C=NNC(=O)c2ccc(-c3ccccc3)cc2)c1O	.	.	.	.	0.72	.	.	.
CC1=NN(C(=O)c2ccc(Cn3ccc([N+](=O)[O-])n3)cc2)C(O)(C(F)(F)F)C1 (configuration not stated)	5	5	14*	7	0.73	3	1	-1
SMILES	phage Ecoli inh	Tat export inh	AddAB inh	E coli growth-1	E coli growth-2	AddAB confirm	RecBCD counter	Bact viability
CC(=O)NN1C(=O)c2ccccc2NC1c1ccc([N+](=O)[O-])o1 (configuration not stated)	4	-10	18*	15*	0.6	79*	5.9*	30*
C[C@H]1c2cccc(O)c2C(O)=C2C(=O)[C@]3(O)C(O)=C(C(N)=O)C(=O)[C@@H](N(C)C)[C@@H]3[C@@H](O)[C@@H]21	.	147*	98*	100*	.	101*	100*	101*
Oc1ccccc1N=N/C(=N/Nc1ccccc1O)c1ccccc1	1	1	4	1	.	.	.	.
Nc1[nH]c(=O)ncc1-c1ccc([N+](=O)[O-])cc1	4	.	.	.	.	.	.	.
CC(C)(C)C1COC(=O)C(NC(=O)OCC2c3ccccc3-c3ccccc32)CC=CCC(CC(=O)N(CCO)Cc2ccccc2)C(=O)N1 (configuration not stated)	.	.	.	.	0.71	.	.	.
CCSc1nsc(NC(=O)Nc2ccccc2F)n1	6	-2	-2	4	0.59	.	.	.
Cc1cccnc1Nc1nc(-c2ccccn2)cs1	3	-3	3	2	0.5*	.	.	.
COc1ccc(/C=N/NC(=O)c2ccncc2)cc1OC	0	-3	3	1	.	.	.	.
CC(C)[C@H](CN1CCC[C@H]1CN1C(N)=NC[C@@H]1Cc1ccccc1)N1C[C@@H](Cc2ccccc2)N(CCc2ccc(Cl)c(Cl)c2)C1=N	.	8	6	6	.	.	.	.
CCOc1ccc(NC(=O)CCC(=O)N2CCSc3ccccc32)cc1	4	-1	19*	-1	0.74	-3	0	-3
COc1cc(NC(=O)c2cc(C3CC3)on2)c(OC)cc1Cl	-1	7	98*	77*	0.76	-2	2	0
CSCCC(NC(=O)Nc1cccc(C(F)(F)F)c1)C(=O)O (configuration not stated)	.	.	.	.	0.68	.	.	.
CCCCCCCCCC(=O)N1CCN(c2cc3c(cc2F)c(=O)c(C(=O)O)cn3CC)CC1	1	0	0	1	0.56	.	.	.
O=C(/C=C/c1ccccc1)NC(=S)NNC(=O)c1cccnc1	-4	4	-3	-6	0.72	.	.	.
CC(=O)n1cc(C2C=C(C(=O)N3CCN(Cc4ccc5c(c4)OCO5)CC3)OC(OCCCCO)C2)c2ccccc21 (configuration not stated)	.	.	.	.	0.68	.	.	.
